Consider eight compounds from PubChem BioAssay (Tox21).

Unmarked numbers belong to inactive results. Records with an inconclusive call do not appear. The source made the active and inactive calls. Unless noted, calls come from the whole dose curve.

Experiment [1] can be described thus: Nuclear factor erythroid 2-related factor 2/antioxidant responsive element (Nrf2/ARE) small molecule agonists: luciferase reporter gene qHTS assay in human keratinocytes (AID 1919969; note: nearly all actives have a fitted effect of over 35% in size; note: potency is the fitted concentration of half-maximal effect). (In a reporter assay the amount or activity of a reporter protein is the signal.)
The target in experiment [2] is Gonadotropin-releasing hormone receptor (Homo sapiens) (UniProt P30968). As to the kind of experiment: Human gonadotropin-releasing hormone receptor (GnRHR) small molecule agonists, calcium flux assay in GnRHR-HEK293 cells (AID 1920063). Note: nearly all actives have a fitted effect of over 35% in size. Note: potency is the fitted concentration of half-maximal effect. Put shortly: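 HEK293 cells stably expressing human GnRHR were dye-loaded for 1 h at 37 C. Compound was added in agonist mode and fluorescence (Ex/Em 480/540) recorded kinetically for 3 min. Fifteen concentrations, triplicates.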
(A change in cytosolic calcium serves as a functional read-out for many receptors and channels.)

For experiment [3], the target named is KiSS-1 receptor (Homo sapiens) (UniProt Q969F8). As to the kind of experiment: Human kisspeptin (KISS1R) small molecule agonists, calcium flux assay in KISS1R-HEK293 cells (AID 1920064; active = well fitted activation curve with a large enough effect in the repeat runs; note: potency is the fitted concentration of half-maximal effect). Put shortly: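 HEK293 cells stably expressing human KISS1R were loaded with calcium dye for 1 h at 37 C, then given compound; fluorescence (Ex/Em 480/540) was read kinetically for 3 min. Fifteen concentrations, triplicate.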

Experiment [4] in a line: p53 small molecule agonists, cell-based qHTS assay with rat liver microsomes (AID 1963578). The essentials: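 p53RE-bla cells, 4,000/well, pre-incubated 5 h, then given compounds plus rat liver microsomes (0.5 mg/mL final) and NADPH (0.5 mg/mL final). Incubation 16 h at 37 C; beta-lactamase reporter read by LiveBLAzer fluorescence after 2 h at room temperature.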
Experiment [5] can be described thus: p53 small molecule agonists, cell-based qHTS assay with rat liver microsomes: qHTS cell viability counter screen (AID 1963580). Note: nearly all actives have a fitted effect of over 45% in size. Put shortly: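 p53RE-bla HCT-116 cells (4,000/well) rested 5 h at 37 C, then given Tox21 compounds in DMSO with rat liver microsomes (0.5 mg/mL final) plus NADPH (0.5 mg/mL final) for 16 h at 37 C. Viability read by CellTiter-Glo luminescence after 30 min at room temperature.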

Experiment [6] can be described thus: p53 small molecule agonists, cell-based qHTS assay: qHTS cell viability counter screen (AID 1963581). Note: nearly all actives have a fitted effect of over 45% in size. Put shortly:
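p53RE-bla HCT-116 cells, compounds added 5 h after plating and incubated 16 h at 37 C. Cytotoxicity measured in the same wells as intracellular ATP by CellTiter-Glo luminescence after 30 min at room temperature.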
(qHTS replaces the single test concentration by a dilution series.)

A short description of experiment [7]: p53 small molecule agonists, cell-based qHTS assay (AID 1963582; active = well fitted activation curve with a large enough effect in the signal ratio in the repeat runs, not every such curve was filed as active; the % refers to the signal ratio). Put shortly: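 p53RE-bla reporter cells, compounds added in DMSO after 5 h plating, incubated 16 h at 37 C. Beta-lactamase read via 2 h room-temperature LiveBLAzer B/G FRET substrate, fluorescence intensity.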
For experiment [8], the target named is 5-hydroxytryptamine receptor 2A (Homo sapiens) (UniProt P28223). As to the kind of experiment: 5-hydroxytryptamine receptor 2A (HTR2A) small molecule antagonists, cell-based qHTS assay (AID 1963586). Note: nearly all actives have a fitted effect of over 45% in size. Put shortly:
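Antagonist-mode intracellular calcium assay: DOI (4 nM) added after 5 min compound pre-incubation at room temperature to dye-loaded HTR2A-CHO cells. Fluorescence followed for 3 min, sampled every second.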

Experiment [9] shares this target. As to the kind of experiment: 5-hydroxytryptamine receptor 2A (HTR2A) small molecule agonists, cell-based qHTS assay (AID 1963587). Note: nearly all actives have a fitted effect of over 30% in size. Put shortly: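 HTR2A-CHO cells, plated 18 h at 37 C/5% CO2, dye-loaded 1 h at 37 C; compounds in DMSO added by pin tool (agonist mode). Intracellular calcium flux read as kinetic fluorescence on FDSS over 2 min at 1 s intervals.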
Experiment [10] addresses Muscarinic acetylcholine receptor M1 (Homo sapiens) (UniProt P11229). The experiment can be described thus: Cholinergic receptor muscarinic 1 (CHRM1) small molecule antagonists, cell-based qHTS assay (AID 1963588). Note: nearly all actives have a fitted effect of over 40% in size. Note: potency is the fitted concentration of half-maximal effect. The essentials: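 CHRM1-CHO calcium-flux assay, antagonist mode. Cells were seeded 18 h, dye-loaded 1 h at 37 C and given compound for 5 min at RT, then acetylcholine was added at 50nM. FDSS fluorescence was read 3 min; 15 concentrations, three runs.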

The target is the same in experiment [11]. As to the kind of experiment: Cholinergic receptor muscarinic 1 (CHRM1) small molecule agonists, cell-based qHTS assay (AID 1963589). Note: nearly all actives have a fitted effect of over 35% in size. The essentials:
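CHO cells stably expressing human CHRM1 were loaded with calcium dye for 1 h at 37 C, then compound was added in agonist mode. Intracellular calcium fluorescence was followed kinetically at 1 s intervals. Fifteen concentrations were tested in three independent runs.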

A short description of experiment [12]: cAMP Responsive Elements (CRE) small molecule agonists, cell-based qHTS assay (AID 1963590). The essentials:
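CRE-bla HEK 293T cells, 2,000/well in DMEM with 10% dialyzed FBS and 25 mM HEPES, pre-incubated 18 h at 37 C, then exposed to compound 3 h at 37 C. Beta-lactamase reporter read with LiveBLAzer B/G FRET substrate after 2 h at room temperature.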

A short description of experiment [13]: cAMP Responsive Elements (CRE) small molecule antagonists, cell-based qHTS assay (AID 1963591; active = well fitted inhibition curve with a large enough effect in the signal ratio in the repeat runs, not every such curve was filed as active; the % refers to the signal ratio). Put shortly:
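CRE-bla HEK293T cells plated 18 h, then given compound plus NKH477 at 0.25 uM final for 3 h at 37C. Beta-lactamase reporter read with LiveBLAzer B/G FRET substrate after 2 h at room temperature.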

Experiment [14] concerns the target Beta-2 adrenergic receptor (Homo sapiens) (UniProt P07550). As to the kind of experiment: Adrenergic beta2 receptor (ADRB2) small molecule antagonists, cell-based qHTS assay (AID 1963592). Note: nearly all actives have a fitted effect of over 50% in size. Note: potency is the fitted concentration of half-maximal effect. The essentials: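 Cells (CHO, stable ADRB2 overexpression) incubated 18-20hr at 37C; compounds added from DMSO; agonist mix (1nM isoproterenol, 100uM IBMX, 25uM Ro-20-1724) added; 0.5hr RT; d2-cAMP and anti-cAMP-cryptate added; 1hr RT; 665/615 nm read.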

The target of experiment [15] is D(2) dopamine receptor (Homo sapiens) (UniProt P14416). The experiment can be described thus: Dopamine D2 receptor (DRD2) small molecule agonists, cell-based qHTS assay (AID 1963594). Note: nearly all actives have a fitted effect of over 35% in size. The essentials: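 HEK293 cells stably expressing DRD2 were cultured 24 h at 37 C, then given Ro20-1724 (0.1 mM final) and compounds for 10 min at room temperature. NKH477 (200nM) was then added for 30 min. cAMP was read by HTRF.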

Experiment [16] shares this target. The experiment can be described thus: Dopamine D2 receptor (DRD2) small molecule antagonists, cell-based qHTS assay (AID 1963595; active = well fitted inhibition curve with a large enough effect in the signal ratio in the repeat runs, with a control signal flat; the % refers to the signal ratio). Put shortly: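 Human DRD2 antagonist qHTS measuring cAMP by HTRF. The cells are exposed to compound for 10 min, then to NKH477 (200 nM) and quinpirole (12 nM) for 30 min at RT, with Ro20-1724 (0.1 mM) present throughout.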
Experiment [17] in a line: G protein-coupled receptor (GPCR) small molecule agonists, calcium flux assay: HEK293 wild type cell line counter screen (AID 1920065). Note: potency is the fitted concentration of half-maximal effect. The essentials: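 Wild-type HEK293 cells plated 18 h, loaded with calcium dye 1 h at 37 C, then compounds added in agonist mode (ATP as positive control). Kinetic fluorescence Ex/Em 480/540 recorded 3 min at 1 sec intervals; 15 concentrations, triplicate.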

The nature of experiment [18]: p53 small molecule agonists, cell-based qHTS assay with human liver microsomes (AID 1963577). The essentials:
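p53RE-bla cells, 4,000/well, compound added after 5 h, with human liver microsomes 0.5 mg/mL and NADPH 0.5 mg/mL final; 16 h at 37 C, then LiveBLAzer 2 h RT, fluorescence.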

Experiment [19] is described as follows: p53 small molecule agonists, cell-based qHTS assay with human liver microsomes: qHTS cell viability counter screen (AID 1963579). Note: nearly all actives have a fitted effect of over 45% in size. The essentials: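 p53RE-bla cells, 4,000/well, dosed 5 hours after plating, with human liver microsomes (0.5 mg/mL final) plus NADPH (0.5 mg/mL final), 16 hours at 37 C. Viability read as CellTiter-Glo luminescence after 30 min at room temperature.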

For experiment [20], the target named is Beta-2 adrenergic receptor (Homo sapiens) (UniProt P07550). As to the kind of experiment: Adrenergic beta2 receptor (ADRB2) small molecule agonists, cell-based qHTS assay (AID 1963593).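 Note: CHO cells stably overexpressing human ADRB2.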 The essentials: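 CHO cells stably over-expressing ADRB2 were plated overnight at 37C, then dosed with compounds plus a stimulation mix containing 100uM IBMX and 25uM Ro-20-1724 for 0.5hr at room temperature. cAMP was measured by HTRF competition, 1hr.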
Beta-2 adrenergic receptor (Homo sapiens), sequence (P07550 whole entry, looked up): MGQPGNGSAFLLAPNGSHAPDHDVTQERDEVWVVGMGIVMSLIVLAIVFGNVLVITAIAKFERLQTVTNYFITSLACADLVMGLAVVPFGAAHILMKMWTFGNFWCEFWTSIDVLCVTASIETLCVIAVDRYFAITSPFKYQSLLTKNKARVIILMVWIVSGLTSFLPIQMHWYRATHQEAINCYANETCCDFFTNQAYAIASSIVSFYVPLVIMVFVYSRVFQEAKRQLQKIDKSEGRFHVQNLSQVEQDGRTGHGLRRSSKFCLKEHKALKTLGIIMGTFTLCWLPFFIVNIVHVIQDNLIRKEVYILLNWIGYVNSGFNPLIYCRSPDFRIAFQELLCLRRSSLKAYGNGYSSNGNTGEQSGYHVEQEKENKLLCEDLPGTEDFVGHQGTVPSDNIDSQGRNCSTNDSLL

D(2) dopamine receptor (Homo sapiens), sequence (P14416 whole entry, looked up): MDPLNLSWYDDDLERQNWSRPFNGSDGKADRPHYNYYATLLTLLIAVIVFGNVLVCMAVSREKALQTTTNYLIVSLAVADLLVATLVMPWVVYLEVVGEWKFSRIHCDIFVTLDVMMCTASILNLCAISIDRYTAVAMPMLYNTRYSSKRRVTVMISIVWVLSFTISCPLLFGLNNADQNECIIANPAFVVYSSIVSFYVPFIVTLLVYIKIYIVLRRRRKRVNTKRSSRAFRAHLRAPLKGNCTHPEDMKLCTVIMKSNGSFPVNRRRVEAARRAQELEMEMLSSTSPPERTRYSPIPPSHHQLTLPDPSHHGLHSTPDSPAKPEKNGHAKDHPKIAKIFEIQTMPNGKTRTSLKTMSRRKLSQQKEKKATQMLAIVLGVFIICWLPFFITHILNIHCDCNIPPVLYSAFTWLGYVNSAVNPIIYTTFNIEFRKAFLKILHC
KiSS-1 receptor (Homo sapiens), sequence (Q969F8 whole entry, looked up): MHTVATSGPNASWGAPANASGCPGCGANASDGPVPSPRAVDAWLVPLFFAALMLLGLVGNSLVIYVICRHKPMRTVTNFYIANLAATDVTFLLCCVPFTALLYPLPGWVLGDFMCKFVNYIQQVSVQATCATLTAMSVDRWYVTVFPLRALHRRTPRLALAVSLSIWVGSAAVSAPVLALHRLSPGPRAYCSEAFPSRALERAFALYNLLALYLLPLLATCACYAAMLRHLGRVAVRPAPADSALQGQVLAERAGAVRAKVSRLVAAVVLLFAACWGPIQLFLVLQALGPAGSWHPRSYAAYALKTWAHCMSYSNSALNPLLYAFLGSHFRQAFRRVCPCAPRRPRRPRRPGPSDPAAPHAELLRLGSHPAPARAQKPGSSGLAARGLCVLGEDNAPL
Muscarinic acetylcholine receptor M1 (Homo sapiens), sequence (P11229 whole entry, looked up): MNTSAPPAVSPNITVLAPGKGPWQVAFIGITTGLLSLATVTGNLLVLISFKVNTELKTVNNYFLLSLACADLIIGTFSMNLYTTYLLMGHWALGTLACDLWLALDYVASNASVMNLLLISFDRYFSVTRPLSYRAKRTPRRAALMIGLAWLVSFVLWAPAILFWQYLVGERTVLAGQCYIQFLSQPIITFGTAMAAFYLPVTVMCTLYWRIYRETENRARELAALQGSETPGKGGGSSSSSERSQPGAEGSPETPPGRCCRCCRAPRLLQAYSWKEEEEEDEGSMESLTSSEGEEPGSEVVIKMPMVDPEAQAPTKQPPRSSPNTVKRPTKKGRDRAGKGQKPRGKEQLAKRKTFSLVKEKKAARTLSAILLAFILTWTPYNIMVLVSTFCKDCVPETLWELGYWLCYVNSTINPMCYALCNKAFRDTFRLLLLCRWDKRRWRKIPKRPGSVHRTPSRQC
5-hydroxytryptamine receptor 2A (Homo sapiens), sequence (P28223 whole entry, looked up): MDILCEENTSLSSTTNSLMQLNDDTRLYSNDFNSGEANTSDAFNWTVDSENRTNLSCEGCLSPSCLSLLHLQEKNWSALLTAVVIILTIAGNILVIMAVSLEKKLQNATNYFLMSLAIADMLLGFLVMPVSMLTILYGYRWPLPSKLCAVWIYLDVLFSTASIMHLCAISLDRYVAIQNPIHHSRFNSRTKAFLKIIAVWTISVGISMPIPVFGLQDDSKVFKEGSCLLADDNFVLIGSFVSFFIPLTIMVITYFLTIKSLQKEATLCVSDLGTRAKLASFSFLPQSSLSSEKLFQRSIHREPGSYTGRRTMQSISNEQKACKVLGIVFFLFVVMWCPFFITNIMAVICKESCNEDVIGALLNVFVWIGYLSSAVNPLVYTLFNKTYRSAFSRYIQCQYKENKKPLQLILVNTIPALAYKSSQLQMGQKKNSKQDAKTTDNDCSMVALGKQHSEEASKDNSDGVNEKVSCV
Gonadotropin-releasing hormone receptor (Homo sapiens), sequence (P30968 whole entry, looked up): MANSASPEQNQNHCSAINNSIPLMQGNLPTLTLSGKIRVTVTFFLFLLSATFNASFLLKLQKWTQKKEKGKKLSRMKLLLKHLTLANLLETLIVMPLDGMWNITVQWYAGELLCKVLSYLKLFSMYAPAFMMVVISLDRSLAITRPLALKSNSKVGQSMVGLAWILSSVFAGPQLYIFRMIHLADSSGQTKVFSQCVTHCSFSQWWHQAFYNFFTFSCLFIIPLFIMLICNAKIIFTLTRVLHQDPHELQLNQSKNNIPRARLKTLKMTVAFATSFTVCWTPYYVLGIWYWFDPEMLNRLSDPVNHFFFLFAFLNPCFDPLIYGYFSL

Take `CCC(C)(C)c1ccc(CC(C)CN2C[C@@H](C)O[C@@H](C)C2)cc1` (stereo partly drawn): the Potency result in experiment [1], in experiment [2], in experiment [3], in experiment [4], in [5] and in experiment [6] was “inactive” each time. Moreover, the Potency entry in [7], in experiment [8], in experiment [9], in experiment [11], in [12] and in experiment [13] was “inactive” each time. The Potency entry in experiment [14], in experiment [15] and in experiment [16] was “inactive” in each case. In addition, the Potency in [10] is 3.65 µM (active).

For `COc1cc(NC(C)CCCN)c2ncccc2c1` (stereo not drawn), the Potency in [1] is 11.9 µM (active). For the same compound, the Potency entry in [2], in experiment [17], in [18], in experiment [4], in experiment [19] and in experiment [6] was “inactive” in each case. The Potency entry in experiment [7], in experiment [12], in [14] and in experiment [16] was “inactive” in each case.

In the case of `Sc1nc2ccccc2s1`, in [1], the Potency is 68.6 µM (active). Moreover, the Potency entry in experiment [2], in experiment [3], in experiment [4], in experiment [19], in experiment [5] and in experiment [6] was “inactive” in each case. For the same compound, the Potency result in experiment [7], in experiment [8], in experiment [9], in [11], in experiment [12] and in [13] was “inactive” throughout. Besides, the Potency result in experiment [14], in experiment [20], in experiment [15] and in experiment [16] was “inactive” each time.

In the case of `CC(O)C#CC(C)O` (stereo not drawn), in [1], the Potency was 21.5 µM (active). Also, the Potency entry in experiment [2], in experiment [17], in experiment [18], in [6], in experiment [8] and in experiment [9] was “inactive” throughout. For the same compound, the Potency result in experiment [10], in [11], in [12], in experiment [13], in experiment [14] and in [15] was “inactive” in each case. The Potency entry in experiment [16] was “inactive”.

Take `OCCN(CCO)c1nc(N2CCCCC2)c2nc(N(CCO)CCO)nc(N3CCCCC3)c2n1`: the Potency entry in [1], in experiment [15] and in experiment [16] was “inactive” each time. The Potency in experiment [2] is 15.1 µM (active); in experiment [3] it was 23.9 µM (active); in experiment [17] it was 16.9 µM (active).

Regarding `O=[N+]([O-])c1ccc(Nc2ccc(Nc3ccccc3)c(S(=O)(=O)O)c2)c([N+](=O)[O-])c1`, the Potency result in [1], in experiment [2], in [3], in experiment [18], in experiment [19] and in [5] was “inactive” each time. Also, the Potency entry in experiment [6], in [7], in experiment [9], in experiment [10], in experiment [11] and in [12] was “inactive” each time. The Potency result in experiment [13], in experiment [14], in experiment [20], in experiment [15] and in experiment [16] was “inactive” in each case.

As for `OCCN1CCN(CCCN2c3ccccc3Sc3ccc(C(F)(F)F)cc32)CC1`, the Potency entry in experiment [1], in [2], in experiment [17], in [18], in experiment [4] and in [19] was “inactive” throughout. Moreover, the Potency result in experiment [5], in experiment [6], in experiment [12], in [13] and in [15] was “inactive” in each case. Moreover, the Potency in experiment [14] was 10.6 µM (active).

With `CCCCCCCC/C=C/CCCCCCCC1=NCCN1CCO`, the Potency entry in experiment [1], in [2], in experiment [3], in [18], in experiment [4] and in experiment [19] was “inactive” in each case. The Potency entry in [5], in [6], in [7], in experiment [9], in [11] and in experiment [12] was “inactive” in each case. For the same compound, the Potency result in experiment [14], in [15] and in [16] was “inactive” throughout.
